Assay results from the supplement of paper PMC6555819.

Each sequence was assayed on VDR:RXRa (NR concentration 270 nM, RXRa partner concentration 90 nM) (assay: PBM binding z-score (relative to random genomic background probes); higher = stronger binding; sequences stand for … in GC…GCGATTGACAGCGTAGAATGAAGG).
Method: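 Protein-binding microarray (Agilent 4x180K custom design, double-stranded 60-nt probes: 5' GC cap, 34-nt variable region, 24-nt constant primer region; full probe sequence given). Purified or IVT nuclear receptor:RXRα heterodimers (3:1 NR:RXRα, mostly 270:90 nM) or homodimers were incubated for 1 h in PBS with 2% milk and no ligand, then detected with Alexa488 antibodies. Fluorescence from o1-orientation probes (~5 replicates averaged) was converted to z-scores against 500 random hg19 background probes. Variable regions are seed direct-repeat (DR0–DR5) sites, all their single-nucleotide variants and half-site ablations.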
In the case of GCTATTAGGTGAAAGGGCAACCGAATGATTCTCG, the PBM binding z-score is reported as 0.806. In the case of TGAATGAAGTTAAAGATCAGGGAACGTGGCGTCG, the PBM binding z-score is reported as -0.41. CGAACTAGATCACCAGGACAGTGAAGAGGTTGGA showed a PBM binding z-score of -0.366. ACTAGTTGCTCAGCTGAGGTCACACACAATTCGG showed a PBM binding z-score of 3.65. ATATGTAGGTCATCGGGTCATTCAGTTTGCGCAT gave a PBM binding z-score of 6.28. ACTAGTTGGTCAGCTGGGGTCACACACAATTCGG was tested, and the PBM binding z-score was 4.93. CGAACTAGGTCAGAACAGGACATTGAAGGATGAT gave a PBM binding z-score of 1.59. CATACAGGGTCATCTAGGCCAGAGTAGGGACGGC gave a PBM binding z-score of 5.26. Sequence CGAACTAGGTCACCAGGACTGTGAAGAGGTTGGA has a PBM binding z-score of 2.26. CCTCGGAGGACACCAGGAGGTCAGAGCTGCCAGA gave a PBM binding z-score of 1.99. In the case of ATCGAAAGGTCGACGAGGTGAGTATGCACCGTTT, the PBM binding z-score is reported as 5.27. TCGAGTAGGTTACGGGGACATTCAGGGATGAAGA showed a PBM binding z-score of 1.27. For CCTACAGGGCCAAGGTCATTGATCAGTCAAAGCA, the PBM binding z-score was 3.39. CGTCAAAGTTCACCTAAGGTAACGTAAAGCACGC was tested, and the PBM binding z-score was 4.82. Work on CAAACTAGGTCAAAGGTCAAACTCGAGCCAACCA yielded a PBM binding z-score of 6.96. Work on TAGCCTCGGTCATTCAGGGGCCAGTATAGAAAGC yielded a PBM binding z-score of 0.169. With CGAACTAGGTCACCAGGACAGCGAAGAGGTTGGA the PBM binding z-score was 1.88. For GATTACGGGTCAAAGGTTATAGCATGAATAGAAT, the PBM binding z-score was 5.82. TAGCCTAGGACATGCGGGCCAGTATAGTGTCGGC was tested, and the PBM binding z-score was -0.777. In the case of TCTCGGAGGACACGAAGGTCAGCGCTTTCCAGAG, the PBM binding z-score is reported as 2.35. Work on CCTAGTTGGTCAGGAGGTCACAAACCGGATATGA yielded a PBM binding z-score of 3.4. AATACAGGGTCACTTGGCCAGAGTAGGTACGAAT gave a PBM binding z-score of 4.36. CTATGTCGGTTAAGGGGGTCATTCAGTTTGAAAG gave a PBM binding z-score of 6.77. In the case of CTATGTAGGTTAAGGGGGTCATTAAGTTTGAAAG, the PBM binding z-score is reported as 7.64. ATATCTAGGTTAGGGTCATTCAGAAAGTAGGGAA showed a PBM binding z-score of 4.41. CCGACTTGGGCAAAGGTTACCATACTCAGTACGA showed a PBM binding z-score of 0.927. For ACTAGTTGGTCAGCTGAGGTCACACACAATTCGG, the PBM binding z-score was 4.67. Work on CCGTACGGGTCAAGGTTATAGCACGGGTGGTACG yielded a PBM binding z-score of 3.43. TTACAAAGGTGAAAGGTCGTTGATGCACGCCTTG gave a PBM binding z-score of 4.35. With CCTTACGGGTCAAGGTTGTAGCACGGGTGGTACG the PBM binding z-score was 3.02. For CGAACTAGGTAAAGGACAGTGAATCTCCGCACGC, the PBM binding z-score was -0.323. CTCTGTAGGTTAAGGGGGTCATTCAGTTTGAAAG was tested, and the PBM binding z-score was 7.66. For CCTACTGGGCCGAGGTCATTGATCAGTCAAAGCA, the PBM binding z-score was 4.12. CCGAGTAGGTTACGCGGGGGCATTCAGTGCGAAT was tested, and the PBM binding z-score was 5.48. Work on CTCGAAAGGTCGGTTGAGGTCAGTATACGGATAA yielded a PBM binding z-score of 6.09. In the case of CTAACTAGGTCAAAGGACAGTGAAAGGCGACGTA, the PBM binding z-score is reported as 1.3. With CGTCAAAGCTCAACTAAGGTAACGTAAAGCACGC the PBM binding z-score was 0.0405. For CCTTACGGGCCACGAGGTTATAGCACGACGAGCG, the PBM binding z-score was 0.504. For CCCGCTAGGTCATGGTCAGCTAATCTACAGTATG, the PBM binding z-score was 1.69. Sequence ATATGAAGGTTAGGGTCATTCAGAAAGTAGGGAA has a PBM binding z-score of 4.6.
